Assay results published in PubChem BioAssay (NCI).
Values joined by “and” are separate entries in the source; they are usually repeats but may differ in a detail not shown here. Equal values may be shown once. Compounds without any hit were thinned out: in the full panel of roughly 83,000, 20% have a hit.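 Cell lines were cultured in 96-well plates, exposed to a single compound concentration, and assessed for percent growth 48 hours later.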 Active and inactive are the calls of the source. How the source made its calls: active means growth percent below 10; inactive means the rest.

Each compound was assayed on MDA-MB-468 breast (assay: NCI-60 one-dose screen, 48 h (100 = growth as untreated, 0 = no growth, -100 = all killed)). Details: 10 µM unless noted.

Row | Structure (SMILES) | growth
1 | COC(=O)CC1=C(C)/C(=C/c2[nH]c(-c3ccc[nH]3)cc2OC)N=C1C | 19% (inactive)
2 | COc1ccc(C2C(C#N)=C(N)Oc3c2sc2c(Br)cccc32)cc1 (stereo not given) | 3.82% (active)
3 | CC1(C)CC(=O)CC2(C1)N=C(N)Nc1nc3ccccc3n12 (stereo not given) | 107% (inactive)
4 | COc1cccc2c(=O)c3c(sc12)c(NCCCN)nc1ccccc13 | -8% (active)
5 | Nc1[nH][nH]c(=O)c1N=Nc1ccccc1 | 105% (inactive) and 98.5% (inactive)
6 | O=C1/C(=C/c2ccccc2)CN(C(=O)CCN2CCC(=NO)CC2)C/C1=C\c1ccccc1 | -22.7% (active)
7 | Cc1ccc(Nc2ccc(Nc3ccc(C)cc3S(=O)(=O)O)c3c2C(=O)c2ccccc2C3=O)c(S(=O)(=O)O)c1 | 104% (inactive)
8 | O=C(/C=C/c1ccccc1)n1c(-c2ccccc2)nc2ccccc21 | 98.2% (inactive)
9 | COc1cccc2cc(N(C)c3nc(C)nc4c3CCC4)ccc12 | 18% (inactive)
10 | O=[N+]([O-])c1cccc2nsnc12 | 93.1% (inactive)
11 | OCCn1cc(-c2nc(-c3c[nH]c4ncccc34)cs2)c2ccccc21 | 4.37% (active)
12 | COc1cc2c(cc1OC)C1CCN3C(=O)CCC3N1CC2 (stereo not given) | 107% (inactive)
13 | Cc1ccc(Cl)cc1NC(=O)c1sc2nc3c(cc2c1N)C(=O)CCC3 | 8.44% (active)
14 | CCN(CC)CCOc1nc2ccccc2c2c1-c1ccc(OC)cc1C2=O | 14.3% (inactive)
15 | CCCCOc1ccc(/C=C2/SC(N3CCOCC3)=NC2=O)cc1OCC | 97.8% (inactive)
16 | CCC(C)(C)C(=O)O[C@H]1C[C@@H](C)C=C2C=C[C@H](C)[C@H](CC[C@@H]3CC=CC(=O)O3)[C@H]21 | 52.1% (inactive)
17 | COc1ccc(C(=S)N2CCN(c3cccc(C)c3)CC2)cc1OC | 66.3% (inactive)
18 | N#Cc1ccc(C2C3=C(CCCC3=O)OC3=C2C(=O)c2ccccc2C3=O)cc1 (stereo not given) | -16.1% (active)
19 | O=C1COc2ccccc2C(=O)N1CCCCN1CCCCC1 | 76.3% (inactive)
20 | Oc1cccc2ccc(-c3nnc(SCc4ccc(O)c5ncccc45)o3)nc12 | 0.74% (active)

Row | Structure (SMILES) | growth
21 | C=C1C(=O)O[C@@H]2[C@@H]3O[C@@](C)(CC/C=C(\C)CCC[C@@H]2C)[C@H](O)C[C@@H]13 | -24.9% (active)
22 | O=C1C=C(OCC=C(C(F)(F)F)C(F)(F)F)c2ccccc2C1=O | -51.2% (active)
23 | Cc1nn(-c2ccccc2)c2c1N=c1s/c(=C\c3ccc(C(F)(F)F)cc3)c(=O)n1CN2 | 44.1% (inactive)
24 | Cc1cc2nc3c4cc(C=O)ccc4n(CCN(C)C)c3nc2cc1C | -5.88% (active)
25 | COc1cc(-c2nnc(-c3c(-c4ccc(F)cc4)nc4ccccn34)o2)cc(OC)c1OC | 99.4% (inactive)
26 | Cc1cccc(N=Nc2cccc(C)c2)c1 | 108% (inactive)
27 | OCC1OC(n2ccc3c2ncn2ncnc32)C(O)C1O (stereo not given) | -5.09% (active)
28 | CSC1=Nc2c(c(C)c(-c3ccccc3)n2CCCN2CCCCC2)C2=NC(=O)C[C@H](C)N12 | -18.6% (active)
29 | CCO/C=N/NC(=O)c1ccncc1 | 107% (inactive)
30 | CCOC(=O)COc1ccc2c(c1)O/C(=C\c1ccc(O)cc1)C2=O | 91.9% (inactive)
31 | COc1ccccc1CNCCCCCCCCCCCCN1C(=O)c2ccc3c4c(ccc(c24)C1=O)C(=O)N(CCCCCCCCCCCCNCc1ccccc1OC)C3=O | -8.04% (active)
32 | O=C1c2ccccc2C(=O)c2c1oc1ccc3ccccc3c21 | -10.4% (active)
33 | CCN(CC)c1ccc(/C=C\c2cc(C)c3cc(C)ccc3n2)cc1 | 1.26% (active)
34 | COc1ccc(C2c3ccc4ccccc4c3Oc3nc(C)[nH]c(=O)c32)cc1 (stereo not given) | 111% (inactive)
35 | CCCCCCCCCCCC[n+]1ccccc1 | -23.6% (active)
36 | C#CC(F)(F)[C@]1(O)CCC2C3CCC4=CC(=O)CCC4=C3[C@@H](c3ccc(N(C)C)cc3)C[C@@]21C (stereo not given in full) | 101% (inactive)
37 | CC(=O)O[C@H]1CC[C@@]2(C)[C@@H](CC[C@@H]3[C@@H]2CC[C@]2(C)C=C(C=O)C[C@@H]32)C1 | 111% (inactive)
38 | Cn1c(SCC(=O)c2ccco2)nc2ccccc2c1=O | 5.9% (active)
39 | NC(N)=N/N=C/c1cccc(Cl)c1Cl | 18.1% (inactive)
40 | COc1cc(C)ccc1Oc1nc(Nc2ccc(N3CCOCC3)cc2)ncc1N=Cc1cc(C(F)(F)F)cc(C(F)(F)F)c1 | 71% (inactive)
